Results as given in PubChem BioAssay (NCATS).
Results filed as inconclusive are left out. Where a call stands in place of a potency, no number is given. The source made the active and inactive calls. The call rests on the fitted dose curve; in most records, active means well fitted curve in the direction sought with a large enough effect; inconclusive means small, poorly fitted or top-dose-only effect, or another doubt; inactive means no such curve, though single readings can be large; an effect the other way counts as inactive or inconclusive. Peptide text beside a SMILES is read from it.

Legend:
[1] = Quantitative High-Throughput drug screen in 47 multiple myeloma cell lines against the NCATS MIPE library collection: KMM1_JCRB cell viability assay (AID 1918960); further: nearly all actives have a fitted effect of over 30% in size
Method in brief: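 Myeloma cells, 500 per well, were exposed to MIPE 4.0 drugs by pin transfer for 48 h at 37 °C, 5% CO2. Viability was read as ATP luminescence with CellTiter-Glo, normalised to DMSO-only (100%) and medium-only (0%) wells.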

[2] = Quantitative High-Throughput drug screen in 47 multiple myeloma cell lines against the NCATS MIPE library collection: Karpas417_ECACC cell viability assay (AID 1918961); conditions: Karpas417 myeloma viability, CellTiter-Glo ATP luminescence, 48 h; viability (% of DMSO): at 45.8 µM (top of the series)
Method in brief: (§1)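 Myeloma cell lines, 500 cells per well, exposed to MIPE 4.0 library compounds for 48 h at 37C, 5% CO2. Viability from ATP by CellTiter-Glo luminescence; normalised to DMSO (100%) and media-only (0%) wells.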

[3] = Quantitative High-Throughput drug screen in 47 multiple myeloma cell lines against the NCATS MIPE library collection: KHM11_PLB cell viability assay (AID 1918962); further: nearly all actives have a fitted effect of over 35% in size
Method in brief: as §1

[4] = Quantitative High-Throughput drug screen in 47 multiple myeloma cell lines against the NCATS MIPE library collection: JIM3_ECACC cell viability assay (AID 1918963; further: nearly all actives have a fitted effect of over 35% in size)
Method in brief: as §1

[5] = Quantitative High-Throughput drug screen in 47 multiple myeloma cell lines against the NCATS MIPE library collection: JIM1_ECACC cell viability assay (AID 1918964)
Method in brief: (§2)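 Myeloma cells (500 per well) were exposed to MIPE 4.0 compounds by pin transfer and incubated 48 hours at 37C, 5% CO2. Viability was read as ATP by CellTiter-Glo luminescence, normalised to DMSO (100%) and media-only (0%) wells.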

[6] = Quantitative High-Throughput drug screen in 47 multiple myeloma cell lines against the NCATS MIPE library collection: H1112_PLB cell viability assay (AID 1918967; further: nearly all actives have a fitted effect of over 30% in size)
Method in brief: as §2

[7] = Quantitative High-Throughput drug screen in 47 multiple myeloma cell lines against the NCATS MIPE library collection: Karpas25_ECACC cell viability assay (AID 1918968; further: nearly all actives have a fitted effect of over 35% in size)
Method in brief: as §2

[8] = Quantitative High-Throughput drug screen in 47 multiple myeloma cell lines against the NCATS MIPE library collection: KMS27_JCRB cell viability assay (AID 1918970); further: nearly all actives have a fitted effect of over 30% in size
Method in brief: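 Luminescent ATP read-out (CellTiter-Glo, 5 min at room temperature) after 48 h compound exposure of 500 KMS27_JCRB cells per well; DMSO wells define full viability and media-only wells zero.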

[9] = Quantitative High-Throughput drug screen in 47 multiple myeloma cell lines against the NCATS MIPE library collection: KMS12BM_JCRB cell viability assay (AID 1918971); further: nearly all actives have a fitted effect of over 35% in size
Method in brief: (§3)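 CellTiter-Glo luminescence (ATP) after 48 h compound exposure, 37C/5% CO2; 500 cells/well; MIPE 4.0 approved/investigational drugs pinned in; DMSO = 100%, media only = 0% viability.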

[10] = Quantitative High-Throughput drug screen in 47 multiple myeloma cell lines against the NCATS MIPE library collection: KMS12PE_JCRB cell viability assay (AID 1918972); further: nearly all actives have a fitted effect of over 30% in size
Method in brief: as §1

[11] = Quantitative High-Throughput drug screen in 47 multiple myeloma cell lines against the NCATS MIPE library collection: KMS20_JCRB cell viability assay (AID 1918973); further: nearly all actives have a fitted effect of over 45% in size
Method in brief: as §2

[12] = Quantitative High-Throughput drug screen in 47 multiple myeloma cell lines against the NCATS MIPE library collection: KMS26_JCRB cell viability assay (AID 1918975); further: nearly all actives have a fitted effect of over 45% in size
Method in brief: as §3

[13] = Quantitative High-Throughput drug screen in 47 multiple myeloma cell lines against the NCATS MIPE library collection: MOLP8_DSMZ cell viability assay (AID 1918977); further: nearly all actives have a fitted effect of over 45% in size
Method in brief: (§4)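 500 cells/well per myeloma line exposed to pinned MIPE 4.0 compounds for 48 h at 37 °C, 5% CO2. Viability read as ATP by CellTiter-Glo luminescence, normalised to DMSO-only (100%) and media-only (0%) wells.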

[14] = Quantitative High-Throughput drug screen in 47 multiple myeloma cell lines against the NCATS MIPE library collection: OCIMY1_PLB cell viability assay (AID 1918979); further: nearly all actives have a fitted effect of over 35% in size
Method in brief: as §4

[15] = Quantitative High-Throughput drug screen in 47 multiple myeloma cell lines against the NCATS MIPE library collection: MM1S_ATCC cell viability assay (AID 1918980); further: nearly all actives have a fitted effect of over 45% in size
Method in brief: as §4

[16] = Quantitative High-Throughput drug screen in 47 multiple myeloma cell lines against the NCATS MIPE library collection: MM1R_ATCC cell viability assay (AID 1918981); further: nearly all actives have a fitted effect of over 35% in size
Method in brief: as §4

[17] = Quantitative High-Throughput drug screen in 47 multiple myeloma cell lines against the NCATS MIPE library collection: INA6_PLB cell viability assay (AID 1918965; further: nearly all actives have a fitted effect of over 55% in size)
Method in brief: as §1

[18] = Quantitative High-Throughput drug screen in 47 multiple myeloma cell lines against the NCATS MIPE library collection: NCIH929_DSMZ cell viability assay (AID 1918978); further: nearly all actives have a fitted effect of over 35% in size
Method in brief: as §4

[19] = Quantitative High-Throughput drug screen in 47 multiple myeloma cell lines against the NCATS MIPE library collection: MMM1_PLB cell viability assay (AID 1918976); further: nearly all actives have a fitted effect of over 35% in size
Method in brief: as §4

[20] = Quantitative High-Throughput drug screen in 47 multiple myeloma cell lines against the NCATS MIPE library collection: JJN3_DSMZ cell viability assay (AID 1918966; further: nearly all actives have a fitted effect of over 50% in size)
Method in brief: as §2
Potency means the concentration at half of the fitted maximal effect.

Row | SMILES | Potency [1] | Potency [2] | Potency [3] | Potency [4] | Potency [5] | Potency [6] | Potency [7] | Potency [8] | Potency [9] | Potency [10] | Potency [11] | Potency [12] | Potency [13] | Potency [14] | Potency [15] | Potency [16] | Potency [17] | Potency [18] | Potency [19] | Potency [20]
1 | CCN(CC)CCOc1ccc(Nc2ncc3cc(-c4c(Cl)cccc4Cl)c(=O)n(C)c3n2)cc1 | 0.0332 µM (active) | 0.105 µM (active) | 1.32 µM (active) | 0.118 µM (active) | 0.0833 µM (active) | 5.9 µM (active) | 0.0209 µM (active) | 0.132 µM (active) | 2.35 µM (active) | 0.0105 µM (active) | 0.001 µM (active) | 5.26 µM (active) | 0.059 µM (active) | 2.96 µM (active) | 2.35 µM (active) | 1.32 µM (active) |  |  |  | 
2 | c1cnc2cc3c(cc2n1)C1CNCC3C1 | inactive | inactive | inactive | inactive | inactive |  | inactive |  | inactive | inactive |  | inactive | inactive | inactive |  | inactive | inactive |  |  | 
3 | NC(=O)Cc1cccc(C(=O)c2ccccc2)c1N | inactive |  | inactive | inactive |  |  |  |  |  | inactive |  | inactive | inactive |  |  | inactive | inactive |  |  | 
4 | COC(=O)[C@H](Cc1ccccc1)NC(=O)[C@@H](N)CC(=O)O (H-Asp-Phe-OMe) | inactive |  | inactive | inactive | inactive | inactive | inactive |  | inactive | inactive |  |  |  | inactive | inactive | inactive | inactive | inactive |  | 
5 | COC(=O)N[C@H](C(=O)N[C@@H](Cc1ccccc1)[C@@H](O)CN(Cc1ccc(-c2ccccn2)cc1)NC(=O)[C@@H](NC(=O)OC)C(C)(C)C)C(C)(C)C | inactive |  | inactive | inactive |  | inactive |  | inactive | 20.9 µM (active) | inactive |  |  |  | inactive | inactive |  | inactive |  | 6.62 µM (active) | 
6 | Cc1cc(C2CCCCC2)n(O)c(=O)c1 | 9.35 µM (active) | 2.96 µM (active) | 4.69 µM (active) | 8.33 µM (active) | 3.32 µM (active) | 13.2 µM (active) | 3.32 µM (active) |  | 8.33 µM (active) | 11.8 µM (active) | 11.8 µM (active) | 10.5 µM (active) | 4.18 µM (active) | 16.6 µM (active) | 0.935 µM (active) | 1.48 µM (active) | 6.62 µM (active) | 7.43 µM (active) | 14.8 µM (active) | 18.7 µM (active)
7 | C=CCc1cc(OC)c(O)c(C(=O)NCCO)c1 | inactive | inactive | inactive | inactive |  | inactive | inactive |  |  | inactive |  | inactive |  | inactive | inactive | inactive | inactive | inactive |  | 
8 | CC1=C(C(=O)O)N2C(=O)[C@@H](NC(=O)[C@H](N)C3=CCC=CC3)[C@H]2SC1 | inactive |  | inactive | inactive |  | inactive | inactive |  | inactive | inactive |  | inactive | inactive | inactive |  | inactive | inactive | inactive |  | 
9 | O=C(c1ccccc1)c1ccc2n1CCC2C(=O)O (stereo unspecified) | inactive | inactive | 8.33 µM (active) | 16.6 µM (active) |  | 13.2 µM (active) | 2.96 µM (active) | inactive | inactive | inactive | 8.33 µM (active) | 1.48 µM (active) | inactive | inactive | 1.05 µM (active) | 2.09 µM (active) | 10.5 µM (active) |  | 0.743 µM (active) | 
10 | C[C@H](Cn1cnc2c(N)ncnc21)OCP(=O)(O)O | inactive | inactive |  | inactive | inactive | inactive | inactive | inactive | inactive | inactive | inactive | inactive | inactive |  |  | inactive |  | inactive |  | 
11 | COCCCOc1ccnc(CS(=O)c2nc3ccccc3[nH]2)c1C (stereo unspecified) | inactive | inactive | inactive | inactive |  | inactive |  | inactive | inactive | inactive |  | inactive |  | inactive |  | inactive | inactive | inactive |  | 
12 | CN(C)c1ccc(O)c2c1C[C@H]1C[C@H]3[C@H](N(C)C)C(=O)C(C(N)=O)=C(O)[C@@]3(O)C(=O)C1=C2O | inactive | inactive |  |  | inactive |  | 16.6 µM (active) |  | 18.7 µM (active) | inactive |  | 13.2 µM (active) | 20.9 µM (active) | 18.7 µM (active) | 3.72 µM (active) | 16.6 µM (active) | 13.2 µM (active) |  | 18.7 µM (active) | 20.9 µM (active)
13 | O=P(O)(O)C(O)(Cn1ccnc1)P(=O)(O)O | inactive |  | inactive | inactive |  | inactive |  |  |  | inactive | inactive | inactive | inactive | inactive |  | inactive |  | inactive |  | 
14 | CCC[C@@H]1C[C@@H](C(=O)N[C@@H]([C@H]2O[C@H](SC)[C@H](O)[C@@H](O)[C@H]2O)[C@@H](C)O)N(C)C1 | inactive | inactive | inactive |  |  | inactive | inactive |  | 2.64 µM (active) | inactive |  | inactive | inactive |  | inactive | inactive |  |  |  | 
